Targets with a hit are over-represented here; the source holds about 8,800 in all. About 0.5% of all pairs of compound and target were hits. A number with no mark means an inactive call.
Tests used:
Test in all cases: log2 fold change, soluble protein after heating vs DMSO (PISA); higher = thermal stabilisation; K562 lysate, 10 uM; active = over 0.2 and 3.5 SD of the protein, either way, in both replicates (recomputed)
ibrutinib = compound: C=CC(=O)N1CCC[C@@H](n2nc(-c3ccc(Oc4ccccc4)cc3)c3c(N)ncnc32)C1 [ibrutinib]
Outline: (§1)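 K562 pellets were dounce-homogenised in PBS pH 7.4 with 1 mM MgCl2, and the crude extract at 1 mg/mL protein was treated with 10 μM compound for 30 min. Aliquots were heated for 3 min across 48°C-58°C, pooled, and brought to 0.5% NP-40 at 4°C; soluble protein was the supernatant after 21,000xg for 90 min. Soluble protein was quantified by TMTpro 16plex LC-MS/MS with channel sums equalised, and reported as log2 fold change in thermal stability against DMSO controls, with values from duplicates.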

[1] = compound: CC(=O)c1cnc2ccc(-c3cc(Cl)c(O)c(Cl)c3)nc2c1N[C@H]1CC[C@H](CN(C)C)CC1
Outline: as §1

ralimetinib = compound: CC(C)(C)Cn1c(N)nc2ccc(-c3[nH]c(C(C)(C)C)nc3-c3ccc(F)cc3)nc21 [ralimetinib]
Outline: as §1

[2] = compound: CC(C)(O)CC(=O)NCCn1ccc2ncnc(Nc3ccc(Oc4cccc(C(F)(F)F)c4)c(Cl)c3)c21
Outline: as §1

[3] = compound: CC(C)C1=C2N=C(C=C(N2N=C1)NCC3=CC=CC=C3)NCCCCCCN
Outline: as §1

[4] = compound: CC1=C(C(CC(=O)N1)C2=CC=C(C=C2)C(F)(F)F)C(=O)NC3=C(C=C4C(=C3)C=NN4)F
Outline: as §1

[5] = compound: CC1=C(C2=C(C=C1)C(=O)C3=CC=CC=C3N2CCCN)C
Outline: as §1

[6] = compound: CC1=C(C=C(C=C1)NC(=O)C2=CC(=CC=C2)C(C)(C)C#N)NC3=CC4=C(C=C3)N=CN(C4=O)C
Outline: as §1

[7] = compound: CC1=C(C=C(C=C1)NC(=O)C2=CC(=CC=C2)N(C)C)NC(=O)C3=CC=C(C=C3)O
Outline: as §1

[8] = compound: CC1=CC=C(C=C1)SC2=C3C=C(SC3=CN=C2)C(=O)N
Outline: as §1

vemurafenib = compound: CCCS(=O)(=O)Nc1ccc(F)c(C(=O)c2c[nH]c3ncc(-c4ccc(Cl)cc4)cc23)c1F [vemurafenib]
Outline: as §1

[9] = compound: CCCS(=O)(=O)Nc1ccc(F)c(C(=O)c2c[nH]c3ncc(Cl)cc23)c1F
Outline: as §1

barasertib = compound: CCN(CCCOc1ccc2c(Nc3cc(CC(=O)Nc4cccc(F)c4)[nH]n3)ncnc2c1)CCOP(=O)(O)O [barasertib]
Outline: as §1

[10] = compound: CC[C@@H]1C(=O)N(C)c2cnc(Nc3ccc(C(=O)NC4CCN(C)CC4)cc3OC)nc2N1C1CCCC1
Outline: as §1

volasertib = compound: CC[C@@H]1C(=O)N(C)c2cnc(Nc3ccc(C(=O)N[C@H]4CC[C@H](N5CCN(CC6CC6)CC5)CC4)cc3OC)nc2N1C(C)C [volasertib]
Outline: as §1

[11] = compound: CCn1c(C(=O)N(C2CC2)C2CC2)cc2c3c(ncn3C)c(Nc3cc(C)n(C)n3)nc21
Outline: as §1

[12] = compound: CCn1cc(-c2ccnc3[nH]c(-c4cccc(CN(C)C)c4)cc23)c(-c2ccc(NC(=O)N(C)C)cc2)n1
Outline: as §1

[13] = compound: CN1CCC(CNc2ccc3ncc(-c4cccc(OC(F)(F)F)c4)n3n2)CC1
Outline: as §1

saracatinib = compound: CN1CCN(CCOc2cc(OC3CCOCC3)c3c(Nc4c(Cl)ccc5c4OCO5)ncnc3c2)CC1 [saracatinib]
Outline: as §1

sotrastaurin = compound: CN1CCN(c2nc(C3=C(c4c[nH]c5ccccc45)C(=O)NC3=O)c3ccccc3n2)CC1 [sotrastaurin]
Outline: as §1

Chain of UniProt P48729 (P48729 whole entry, looked up): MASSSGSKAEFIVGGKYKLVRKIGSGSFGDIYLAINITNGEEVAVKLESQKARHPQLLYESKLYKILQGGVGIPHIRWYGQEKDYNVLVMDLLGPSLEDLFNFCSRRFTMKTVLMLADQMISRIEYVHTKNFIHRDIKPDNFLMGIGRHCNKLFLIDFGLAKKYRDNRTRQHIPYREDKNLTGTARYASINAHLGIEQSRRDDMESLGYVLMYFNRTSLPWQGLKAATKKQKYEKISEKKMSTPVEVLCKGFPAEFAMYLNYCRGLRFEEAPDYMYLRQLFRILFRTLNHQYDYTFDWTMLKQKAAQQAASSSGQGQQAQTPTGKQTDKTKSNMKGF
Chain of UniProt Q9NZN8 (Q9NZN8 whole entry, looked up): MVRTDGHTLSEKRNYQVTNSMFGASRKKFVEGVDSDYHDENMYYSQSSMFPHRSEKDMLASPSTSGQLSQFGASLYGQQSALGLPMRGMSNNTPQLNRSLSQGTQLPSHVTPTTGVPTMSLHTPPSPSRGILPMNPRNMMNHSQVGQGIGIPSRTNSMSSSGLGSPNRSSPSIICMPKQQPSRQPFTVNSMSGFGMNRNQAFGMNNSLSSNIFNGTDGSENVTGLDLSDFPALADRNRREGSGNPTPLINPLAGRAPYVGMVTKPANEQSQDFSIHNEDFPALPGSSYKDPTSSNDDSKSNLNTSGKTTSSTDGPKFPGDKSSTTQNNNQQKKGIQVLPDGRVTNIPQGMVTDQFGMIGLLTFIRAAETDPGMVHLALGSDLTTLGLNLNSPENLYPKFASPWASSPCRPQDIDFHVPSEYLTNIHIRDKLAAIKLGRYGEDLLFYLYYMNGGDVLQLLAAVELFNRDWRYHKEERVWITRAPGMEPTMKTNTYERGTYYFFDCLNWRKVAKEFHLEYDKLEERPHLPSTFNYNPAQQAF
Chain of UniProt Q14008 (Q14008 whole entry, looked up): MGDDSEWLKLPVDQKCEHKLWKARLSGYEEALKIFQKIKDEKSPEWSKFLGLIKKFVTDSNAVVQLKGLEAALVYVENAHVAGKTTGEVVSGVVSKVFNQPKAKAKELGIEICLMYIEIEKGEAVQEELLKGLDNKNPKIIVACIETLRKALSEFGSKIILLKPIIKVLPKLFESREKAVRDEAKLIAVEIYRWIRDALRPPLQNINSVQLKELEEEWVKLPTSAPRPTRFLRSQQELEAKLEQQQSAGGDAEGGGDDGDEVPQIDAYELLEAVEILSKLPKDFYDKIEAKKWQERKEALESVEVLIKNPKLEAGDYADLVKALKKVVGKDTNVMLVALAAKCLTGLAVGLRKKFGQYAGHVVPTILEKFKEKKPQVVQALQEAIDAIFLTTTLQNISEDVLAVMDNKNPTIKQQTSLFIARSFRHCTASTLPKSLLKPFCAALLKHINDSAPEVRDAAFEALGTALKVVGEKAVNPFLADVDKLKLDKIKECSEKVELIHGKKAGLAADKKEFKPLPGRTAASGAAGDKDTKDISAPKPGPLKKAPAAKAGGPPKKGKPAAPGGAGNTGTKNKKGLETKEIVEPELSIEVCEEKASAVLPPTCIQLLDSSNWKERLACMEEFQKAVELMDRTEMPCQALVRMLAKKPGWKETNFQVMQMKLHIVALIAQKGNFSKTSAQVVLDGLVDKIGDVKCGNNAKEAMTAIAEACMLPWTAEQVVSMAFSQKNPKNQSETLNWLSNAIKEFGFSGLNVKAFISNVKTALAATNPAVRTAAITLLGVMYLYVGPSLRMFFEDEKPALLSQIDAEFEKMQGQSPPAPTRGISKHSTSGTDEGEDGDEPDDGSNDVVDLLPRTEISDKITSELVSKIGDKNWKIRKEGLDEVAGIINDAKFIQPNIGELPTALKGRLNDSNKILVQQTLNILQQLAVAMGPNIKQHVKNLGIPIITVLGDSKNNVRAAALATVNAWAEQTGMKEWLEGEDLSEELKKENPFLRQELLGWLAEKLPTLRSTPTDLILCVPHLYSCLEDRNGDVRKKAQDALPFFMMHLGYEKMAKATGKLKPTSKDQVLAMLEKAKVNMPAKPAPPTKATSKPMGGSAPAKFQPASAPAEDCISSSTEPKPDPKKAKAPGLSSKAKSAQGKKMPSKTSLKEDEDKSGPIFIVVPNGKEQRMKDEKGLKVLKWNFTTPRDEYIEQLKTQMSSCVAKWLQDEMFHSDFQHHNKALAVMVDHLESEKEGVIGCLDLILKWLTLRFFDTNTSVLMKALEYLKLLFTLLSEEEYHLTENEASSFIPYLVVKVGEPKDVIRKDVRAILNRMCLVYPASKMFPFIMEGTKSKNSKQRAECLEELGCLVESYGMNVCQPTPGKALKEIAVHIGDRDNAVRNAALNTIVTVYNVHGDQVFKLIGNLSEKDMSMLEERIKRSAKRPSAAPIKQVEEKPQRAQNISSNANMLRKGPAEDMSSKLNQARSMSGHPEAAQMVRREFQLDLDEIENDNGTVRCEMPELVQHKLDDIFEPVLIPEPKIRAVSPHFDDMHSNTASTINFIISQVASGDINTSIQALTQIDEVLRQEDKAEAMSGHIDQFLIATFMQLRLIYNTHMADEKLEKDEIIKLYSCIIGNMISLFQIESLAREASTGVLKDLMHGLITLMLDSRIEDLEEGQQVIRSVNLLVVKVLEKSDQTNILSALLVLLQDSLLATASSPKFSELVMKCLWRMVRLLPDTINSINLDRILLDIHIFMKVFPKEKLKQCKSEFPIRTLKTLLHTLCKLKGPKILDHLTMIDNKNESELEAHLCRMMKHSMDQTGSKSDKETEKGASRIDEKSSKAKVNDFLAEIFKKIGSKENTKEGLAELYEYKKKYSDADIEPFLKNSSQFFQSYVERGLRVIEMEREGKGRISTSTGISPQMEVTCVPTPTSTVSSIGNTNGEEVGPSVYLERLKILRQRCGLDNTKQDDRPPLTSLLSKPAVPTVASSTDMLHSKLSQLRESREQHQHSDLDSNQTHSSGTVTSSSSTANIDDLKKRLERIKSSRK
Chain of UniProt Q8TB03 (Q8TB03 whole entry, looked up): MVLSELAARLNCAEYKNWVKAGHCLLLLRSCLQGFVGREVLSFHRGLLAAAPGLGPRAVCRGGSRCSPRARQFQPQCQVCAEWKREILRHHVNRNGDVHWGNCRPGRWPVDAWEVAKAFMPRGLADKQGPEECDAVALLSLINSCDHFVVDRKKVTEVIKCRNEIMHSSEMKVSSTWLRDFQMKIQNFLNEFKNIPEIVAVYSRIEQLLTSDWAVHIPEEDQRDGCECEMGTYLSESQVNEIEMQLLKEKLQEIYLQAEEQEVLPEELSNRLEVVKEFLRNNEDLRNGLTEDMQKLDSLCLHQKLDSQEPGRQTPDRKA
Chain of UniProt Q07973 (Q07973 whole entry, looked up): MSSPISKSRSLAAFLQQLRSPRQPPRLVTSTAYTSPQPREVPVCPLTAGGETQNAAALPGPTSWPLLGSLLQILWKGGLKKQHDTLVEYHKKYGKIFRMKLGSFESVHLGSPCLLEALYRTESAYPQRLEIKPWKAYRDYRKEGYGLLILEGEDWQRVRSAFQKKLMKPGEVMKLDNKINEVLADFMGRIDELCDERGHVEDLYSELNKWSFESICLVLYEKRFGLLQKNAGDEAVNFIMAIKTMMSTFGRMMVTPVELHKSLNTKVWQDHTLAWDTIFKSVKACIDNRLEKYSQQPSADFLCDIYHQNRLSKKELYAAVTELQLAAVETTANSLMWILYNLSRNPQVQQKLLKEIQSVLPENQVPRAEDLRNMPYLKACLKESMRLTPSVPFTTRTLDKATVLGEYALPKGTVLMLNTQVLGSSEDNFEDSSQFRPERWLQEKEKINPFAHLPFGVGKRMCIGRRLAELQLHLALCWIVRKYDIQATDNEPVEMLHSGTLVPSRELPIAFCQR
Chain of UniProt Q96KP4 (Q96KP4 whole entry, looked up): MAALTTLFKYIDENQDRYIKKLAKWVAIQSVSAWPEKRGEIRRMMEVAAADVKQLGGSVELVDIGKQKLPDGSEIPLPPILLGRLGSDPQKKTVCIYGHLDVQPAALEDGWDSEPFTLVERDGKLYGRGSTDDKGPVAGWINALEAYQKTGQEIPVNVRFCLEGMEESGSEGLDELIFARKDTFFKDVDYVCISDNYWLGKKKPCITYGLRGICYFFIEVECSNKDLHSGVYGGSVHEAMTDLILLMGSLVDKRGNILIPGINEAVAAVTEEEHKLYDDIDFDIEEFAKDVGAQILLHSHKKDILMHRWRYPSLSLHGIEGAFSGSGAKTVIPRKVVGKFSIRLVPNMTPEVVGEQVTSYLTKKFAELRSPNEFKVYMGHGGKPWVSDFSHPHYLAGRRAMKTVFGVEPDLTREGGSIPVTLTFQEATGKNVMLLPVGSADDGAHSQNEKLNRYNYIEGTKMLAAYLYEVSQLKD
Chain of UniProt P04080 (P04080 whole entry, looked up): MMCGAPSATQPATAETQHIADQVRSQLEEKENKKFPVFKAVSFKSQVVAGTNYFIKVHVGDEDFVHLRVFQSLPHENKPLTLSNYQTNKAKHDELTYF
Chain of UniProt P00374 (P00374 whole entry, looked up): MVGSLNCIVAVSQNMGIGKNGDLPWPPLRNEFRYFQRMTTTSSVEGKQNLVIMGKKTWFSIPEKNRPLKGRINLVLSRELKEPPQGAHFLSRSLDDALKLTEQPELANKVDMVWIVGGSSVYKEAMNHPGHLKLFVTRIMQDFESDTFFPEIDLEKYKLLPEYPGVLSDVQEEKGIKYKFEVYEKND
Chain of UniProt P49674 (P49674 whole entry, looked up): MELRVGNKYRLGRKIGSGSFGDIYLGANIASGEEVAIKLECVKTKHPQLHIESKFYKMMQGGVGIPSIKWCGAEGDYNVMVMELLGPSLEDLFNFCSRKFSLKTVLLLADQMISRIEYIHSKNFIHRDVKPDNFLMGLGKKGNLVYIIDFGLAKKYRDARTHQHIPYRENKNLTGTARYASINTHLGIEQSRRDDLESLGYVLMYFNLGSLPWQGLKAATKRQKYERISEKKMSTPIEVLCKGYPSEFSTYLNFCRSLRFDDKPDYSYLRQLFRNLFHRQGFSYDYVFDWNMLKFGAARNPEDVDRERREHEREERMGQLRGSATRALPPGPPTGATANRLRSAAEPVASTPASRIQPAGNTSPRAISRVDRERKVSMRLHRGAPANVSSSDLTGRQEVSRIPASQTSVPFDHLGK

| Target | log2 fold change (ibrutinib) | log2 fold change [1] | log2 fold change (ralimetinib) | log2 fold change [2] | log2 fold change [3] | log2 fold change [4] | log2 fold change [5] | log2 fold change [6] | log2 fold change [7] | log2 fold change [8] | log2 fold change (vemurafenib) | log2 fold change [9] | log2 fold change (barasertib) | log2 fold change [10] | log2 fold change (volasertib) | log2 fold change [11] | log2 fold change [12] | log2 fold change [13] | log2 fold change (saracatinib) | log2 fold change (sotrastaurin) |
| --- | --- | --- | --- | --- | --- | --- | --- | --- | --- | --- | --- | --- | --- | --- | --- | --- | --- | --- | --- | --- |
| CSNK1A1 (UniProt P48729) | -0.098 | 0.148 | 0.088 | -0.002 | -0.035 | -0.019 | -0.002 | -0.029 | 0 | 0.003 | -0.044 | 0.017 | -0.003 | 0.078 | -0.066 | 0.097 | 0.065 | 0.171 | 0.02 | 0.048 |
| CNDP2 (UniProt Q96KP4) | 0.013 | -0.027 | 0.024 | -0.049 | -0.011 | -0.005 | -0.02 | 0.023 | 0 | -0.035 | 0.01 | 0.023 | -0.01 | 0.11 | 0.041 | -0.032 | -0.343 (active) | 0.278 (active) | 0.01 | 0.013 |
| CMBL (UniProt Q96DG6) | -0.059 | 0.22 (active) | 0.018 | -0.009 | -0.056 | -0.082 | 0 | 0.014 | -0.04 | -0.011 | -0.053 | -0.027 | -0.026 | 0.081 | 0.183 | 0.004 | -0.174 | 0.129 | -0.016 | -0.015 |
| DDB2 (UniProt Q92466) | 0.075 | -0.016 | 0.009 | -0.033 | -0.007 | 0.091 | -0.003 | 0.009 | 0 | 0.01 | -0.073 | 0.001 | 0.025 | 0.015 | -0.003 | 0 | 0.006 | 0.019 | -0.022 | 0.075 |
| DENND4A isoform 2 (UniProt Q7Z401) | 0 | -0.089 | 0.018 | -0.028 | 0.017 | 0.006 | 0.026 | 0.029 | 0.023 | -0.009 | -0.024 | 0.024 | 0.029 | 0.011 | -0.069 | 0.004 | -0.132 | 0.099 | 0.059 | 0.025 |
| CKAP5 (UniProt Q14008) | -0.024 | -0.008 | 0.015 | -0.012 | -0.007 | 0.007 | 0.005 | -0.013 | 0.023 | 0.006 | -0.023 | -0.013 | 0.003 | -0.002 | -0.021 | 0.022 | -0.016 | -0.033 | 0.005 | 0.025 |
| CRABP2 (UniProt P29373) | -0.039 | 0.061 | 0.097 | -0.015 | -0.002 | 0.176 | -0.088 | -0.028 | 0.082 | -0.03 | 0.128 | 0.007 | 0.528 | -0.139 | 0.026 | -0.005 | 0.089 | -0.003 | 0.092 | 0.001 |
| CYP24A1 (UniProt Q07973) | 0.01 | -0.036 | -0.03 | -0.159 | 0.019 | -0.05 | -0.051 | 0.183 | 0.007 | -0.067 | 0.065 | -0.01 | -0.055 | 0.166 | 0.006 | -0.212 | -0.499 (active) | 0.268 | 0.056 | 0 |
| CNOT2 (UniProt Q9NZN8) | 0.022 | 0.037 | 0.016 | -0.013 | -0.001 | -0.01 | 0.03 | 0.006 | -0.007 | 0.011 | 0.037 | -0.026 | 0.065 | 0.029 | -0.048 | 0.039 | 0.17 | -0.059 | -0.013 | 0.002 |
| CSNK1E (UniProt P49674) | 0.029 | 0.287 | 0.208 | -0.026 | -0.04 | -0.012 | -0.064 | -0.049 | -0.028 | -0.039 | -0.013 | -0.038 | 0.029 | 0.135 | -0.01 | 0.11 | -0.013 | 0.237 | 0.069 | 0.061 |
| DFFB (UniProt O76075) | 0.076 | -0.01 | 0.054 | -0.068 | -0.027 | 0.044 | 0.08 | 0.033 | -0.07 | -0.039 | 0.022 | 0.044 | -0.064 | 0.037 | -0.012 | 0.1 | -0.024 | 0.061 | 0.042 | 0.06 |
| DHFR (UniProt P00374) | -0.013 | 0.155 | -0.058 | 0.016 | 0.024 | -0.018 | -0.013 | -0.029 | 0.025 | 0.033 | -0.047 | 0.206 (active) | 0.061 | -0.035 | 0.013 | 0.046 | 0.072 | -0.019 | -0.008 | 0.042 |
| CUX1 isoform 3 (UniProt P39880) | 0.073 | 0.002 | 0.003 | -0.061 | 0.017 | -0.022 | 0.003 | -0.051 | 0.012 | 0.005 | 0.059 | -0.012 | -0.011 | 0.028 | -0.004 | -0.006 | 0.107 | -0.152 | 0.018 | 0.029 |
| CSTB (UniProt P04080) | 0.017 | -0.047 | 0.03 | -0.065 | 0.019 | -0.059 | 0.037 | 0.121 | 0.009 | 0.021 | 0.007 | 0.001 | 0.077 | 0.043 | 0.044 | -0.027 | -0.376 (active) | 0.174 | 0.013 | 0.086 |
| CPT1A (UniProt P50416) | 0.042 | -0.021 | -0.016 | 0.008 | -0.026 | -0.009 | -0.041 | -0.05 | -0.008 | 0.017 | 0.024 | 0.035 | 0.048 | 0.038 | 0.032 | -0.018 | 0 | -0.137 | -0.004 | -0.014 |
| CXorf38 (UniProt Q8TB03) | 0.054 | 0.015 | -0.008 | -0.007 | 0.062 | -0.095 | 0.016 | -0.002 | -0.015 | 0.025 | 0.017 | -0.015 | -0.024 | 0.038 | 0.013 | -0.027 | -0.059 | 0.04 | 0.105 | 0.018 |
